Substitutions are numbered along the chain they refer to.
Experiments:
Test in all cases: PBM; 200 nM protein, PBS
Settings in all cases: dsDNA, one strand shown
PRRX1 [1] = target: PRRX1 (Homo sapiens, UniProt P54821 80-166, F113S)
HOXA2 = HOXA2 (Homo sapiens, UniProt O43364 129-215, R185T)
MSX2 [2] = target: MSX2 (Homo sapiens, UniProt P35548 130-214, R199I)
PAX4 [3] = target: T1, PAX4 (Homo sapiens, UniProt O43316 9-242, R200Q)
T1 sequence: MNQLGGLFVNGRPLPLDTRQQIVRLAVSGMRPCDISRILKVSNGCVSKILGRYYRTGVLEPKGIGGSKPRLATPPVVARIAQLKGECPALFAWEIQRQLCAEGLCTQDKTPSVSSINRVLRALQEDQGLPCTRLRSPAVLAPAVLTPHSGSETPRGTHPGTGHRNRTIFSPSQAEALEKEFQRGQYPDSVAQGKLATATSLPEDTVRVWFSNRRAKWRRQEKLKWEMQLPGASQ

PAX4 [4] = target: T2, PAX4 (Homo sapiens, UniProt O43316 9-242, F177V)
T2 sequence: T1 sequence with F169V, Q192R

MSX2 [5] = target: MSX2 (Homo sapiens, UniProt P35548 130-214)
PAX4 [6] = target: T3, PAX4 (Homo sapiens, UniProt O43316 9-242, F177Y)
T3 sequence: T1 sequence with F169Y, Q192R

MSX2 [7] = target: MSX2 (Homo sapiens, UniProt P35548 130-214, F161Y)
HOXA4 [8] = target: HOXA4 (Homo sapiens, UniProt Q00056 201-287, W262F)
PRRX1 [9] = target: PRRX1 (Homo sapiens, UniProt P54821 80-166)
VENTX [10] = target: T4, VENTX (Homo sapiens, UniProt O95231 78-163, R121Q)
T4 sequence: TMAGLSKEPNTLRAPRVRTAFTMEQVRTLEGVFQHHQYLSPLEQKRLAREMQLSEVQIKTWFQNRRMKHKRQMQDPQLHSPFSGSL

VAX1 [11] = target: VAX1 (Homo sapiens, UniProt Q5SQQ9 86-172, T142I)
VAX1 [12] = target: VAX1 (Homo sapiens, UniProt Q5SQQ9 86-172, K157R)
VENTX [13] = target: T5, VENTX (Homo sapiens, UniProt O95231 78-163, Y115F)
T5 sequence: T4 sequence with Y38F, Q44R

HOXB6 = HOXB6 (Homo sapiens, UniProt P17509 132-218, K202E)
HOXA4 [14] = target: HOXA4 (Homo sapiens, UniProt Q00056 201-287, R217L)
Chain of HOXA4 (Homo sapiens, UniProt Q00056 201-287, R217L) (Q00056 201-287 R217L): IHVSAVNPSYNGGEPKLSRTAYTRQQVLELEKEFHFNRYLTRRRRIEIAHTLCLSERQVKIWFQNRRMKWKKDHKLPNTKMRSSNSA

Chain of VAX1 (Homo sapiens, UniProt Q5SQQ9 86-172, K157R) (Q5SQQ9 86-172 K157R): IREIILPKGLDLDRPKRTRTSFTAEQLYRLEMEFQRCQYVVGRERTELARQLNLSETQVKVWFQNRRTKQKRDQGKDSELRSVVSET
Chain of HOXA2 (O43364 129-215 R185T): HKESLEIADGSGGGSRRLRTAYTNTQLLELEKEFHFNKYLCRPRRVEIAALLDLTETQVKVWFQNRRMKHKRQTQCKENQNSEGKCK
Chain of MSX2 (Homo sapiens, UniProt P35548 130-214, R199I) (P35548 130-214 R199I): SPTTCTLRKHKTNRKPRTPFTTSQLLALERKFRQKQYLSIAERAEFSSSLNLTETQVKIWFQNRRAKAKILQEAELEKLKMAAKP
Chain of MSX2 (Homo sapiens, UniProt P35548 130-214) (P35548 130-214): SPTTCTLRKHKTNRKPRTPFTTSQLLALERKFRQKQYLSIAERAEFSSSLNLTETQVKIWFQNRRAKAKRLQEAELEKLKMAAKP
Chain of PRRX1 (Homo sapiens, UniProt P54821 80-166) (P54821 80-166): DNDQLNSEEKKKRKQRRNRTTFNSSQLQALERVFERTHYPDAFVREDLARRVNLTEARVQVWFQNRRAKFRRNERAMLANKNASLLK
Chain of HOXA4 (Homo sapiens, UniProt Q00056 201-287, W262F) (Q00056 201-287 W262F): as the sequence (Q00056 201-287 R217L) above, with L17R, W62F counted along it
Chain of VAX1 (Homo sapiens, UniProt Q5SQQ9 86-172, T142I) (Q5SQQ9 86-172 T142I): as the sequence (Q5SQQ9 86-172 K157R) above, with T57I, R72K counted along it
Chain of MSX2 (Homo sapiens, UniProt P35548 130-214, F161Y) (P35548 130-214 F161Y): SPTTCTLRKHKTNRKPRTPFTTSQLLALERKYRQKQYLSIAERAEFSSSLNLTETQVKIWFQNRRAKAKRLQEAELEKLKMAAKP
Chain of PRRX1 (Homo sapiens, UniProt P54821 80-166, F113S) (P54821 80-166 F113S): as the sequence (P54821 80-166) above, with F34S counted along it
Chain of HOXB6 (P17509 132-218 K202E): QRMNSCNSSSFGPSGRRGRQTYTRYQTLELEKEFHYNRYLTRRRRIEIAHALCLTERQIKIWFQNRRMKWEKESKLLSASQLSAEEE

AATTAAGT
binding signal (PRRX1 [1]): 11.2 upbm affinity estimate (log intensity, higher = more binding, comparable within an allelic series) | binding signal (HOXA2): 12.1 upbm affinity estimate (log intensity, higher = more binding, comparable within an allelic series) | binding signal (MSX2 [2]): 12.2 upbm affinity estimate (log intensity, higher = more binding, comparable within an allelic series) | binding signal (PAX4 [3]): 11.9 upbm affinity estimate (log intensity, higher = more binding, comparable within an allelic series) | binding signal (PAX4 [4]): 10.5 upbm affinity estimate (log intensity, higher = more binding, comparable within an allelic series) | binding signal (MSX2 [5]): 13.3 upbm affinity estimate (log intensity, higher = more binding, comparable within an allelic series) | binding signal (PAX4 [6]): 10.9 upbm affinity estimate (log intensity, higher = more binding, comparable within an allelic series) | binding signal (MSX2 [7]): 12.9 upbm affinity estimate (log intensity, higher = more binding, comparable within an allelic series) | binding signal (HOXA4 [8]): 11.4 upbm affinity estimate (log intensity, higher = more binding, comparable within an allelic series) | binding signal (PRRX1 [9]): 13.3 upbm affinity estimate (log intensity, higher = more binding, comparable within an allelic series)

AATTAAAT
binding signal (PRRX1 [1]): 11.3 upbm affinity estimate (log intensity, higher = more binding, comparable within an allelic series) | binding signal (MSX2 [2]): 12.4 upbm affinity estimate (log intensity, higher = more binding, comparable within an allelic series) | binding signal (PAX4 [3]): 12.2 upbm affinity estimate (log intensity, higher = more binding, comparable within an allelic series) | binding signal (PAX4 [4]): 10.8 upbm affinity estimate (log intensity, higher = more binding, comparable within an allelic series) | binding signal (MSX2 [5]): 13.6 upbm affinity estimate (log intensity, higher = more binding, comparable within an allelic series) | binding signal (PAX4 [6]): 11.3 upbm affinity estimate (log intensity, higher = more binding, comparable within an allelic series) | binding signal (MSX2 [7]): 13.1 upbm affinity estimate (log intensity, higher = more binding, comparable within an allelic series) | binding signal (HOXA4 [8]): 11.4 upbm affinity estimate (log intensity, higher = more binding, comparable within an allelic series) | binding signal (PRRX1 [9]): 13.4 upbm affinity estimate (log intensity, higher = more binding, comparable within an allelic series)

CCAATTAC
binding signal (PRRX1 [1]): 11.1 upbm affinity estimate (log intensity, higher = more binding, comparable within an allelic series) | binding signal (MSX2 [2]): 12.8 upbm affinity estimate (log intensity, higher = more binding, comparable within an allelic series) | binding signal (MSX2 [5]): 13.9 upbm affinity estimate (log intensity, higher = more binding, comparable within an allelic series) | binding signal (MSX2 [7]): 13.5 upbm affinity estimate (log intensity, higher = more binding, comparable within an allelic series) | binding signal (PRRX1 [9]): 13.4 upbm affinity estimate (log intensity, higher = more binding, comparable within an allelic series)

CAATTAGA
binding signal (VENTX [10]): 11.8 upbm affinity estimate (log intensity, higher = more binding, comparable within an allelic series) | binding signal (PRRX1 [1]): 10.9 upbm affinity estimate (log intensity, higher = more binding, comparable within an allelic series) | binding signal (HOXA2): 12.5 upbm affinity estimate (log intensity, higher = more binding, comparable within an allelic series) | binding signal (MSX2 [2]): 12.6 upbm affinity estimate (log intensity, higher = more binding, comparable within an allelic series) | binding signal (MSX2 [5]): 13.8 upbm affinity estimate (log intensity, higher = more binding, comparable within an allelic series) | binding signal (MSX2 [7]): 13.4 upbm affinity estimate (log intensity, higher = more binding, comparable within an allelic series) | binding signal (VAX1 [11]): 12.2 upbm affinity estimate (log intensity, higher = more binding, comparable within an allelic series) | binding signal (PRRX1 [9]): 13.2 upbm affinity estimate (log intensity, higher = more binding, comparable within an allelic series) | binding signal (VAX1 [12]): 12.3 upbm affinity estimate (log intensity, higher = more binding, comparable within an allelic series)

AATTAAGC
binding signal (PRRX1 [1]): 11 upbm affinity estimate (log intensity, higher = more binding, comparable within an allelic series) | binding signal (VENTX [13]): 11.5 upbm affinity estimate (log intensity, higher = more binding, comparable within an allelic series) | binding signal (HOXA2): 12.5 upbm affinity estimate (log intensity, higher = more binding, comparable within an allelic series) | binding signal (MSX2 [2]): 12.2 upbm affinity estimate (log intensity, higher = more binding, comparable within an allelic series) | binding signal (PAX4 [3]): 12 upbm affinity estimate (log intensity, higher = more binding, comparable within an allelic series) | binding signal (PAX4 [4]): 10.5 upbm affinity estimate (log intensity, higher = more binding, comparable within an allelic series) | binding signal (PAX4 [6]): 11 upbm affinity estimate (log intensity, higher = more binding, comparable within an allelic series) | binding signal (MSX2 [7]): 12.9 upbm affinity estimate (log intensity, higher = more binding, comparable within an allelic series) | binding signal (VAX1 [11]): 12.3 upbm affinity estimate (log intensity, higher = more binding, comparable within an allelic series) | binding signal (HOXA4 [8]): 11.5 upbm affinity estimate (log intensity, higher = more binding, comparable within an allelic series) | binding signal (PRRX1 [9]): 13.3 upbm affinity estimate (log intensity, higher = more binding, comparable within an allelic series)

GAGGGGGC
binding signal (HOXA2): 7.01 upbm affinity estimate (log intensity, higher = more binding, comparable within an allelic series)

AATTAAGA
binding signal (PRRX1 [1]): 11.2 upbm affinity estimate (log intensity, higher = more binding, comparable within an allelic series) | binding signal (PAX4 [3]): 11.9 upbm affinity estimate (log intensity, higher = more binding, comparable within an allelic series) | binding signal (PAX4 [4]): 10.5 upbm affinity estimate (log intensity, higher = more binding, comparable within an allelic series) | binding signal (PAX4 [6]): 10.9 upbm affinity estimate (log intensity, higher = more binding, comparable within an allelic series) | binding signal (HOXA4 [8]): 11.6 upbm affinity estimate (log intensity, higher = more binding, comparable within an allelic series)

AATTAGCC
binding signal (PRRX1 [1]): 10.7 upbm affinity estimate (log intensity, higher = more binding, comparable within an allelic series) | binding signal (MSX2 [2]): 12.1 upbm affinity estimate (log intensity, higher = more binding, comparable within an allelic series) | binding signal (PAX4 [3]): 11.7 upbm affinity estimate (log intensity, higher = more binding, comparable within an allelic series) | binding signal (PAX4 [4]): 10.1 upbm affinity estimate (log intensity, higher = more binding, comparable within an allelic series) | binding signal (MSX2 [5]): 13.3 upbm affinity estimate (log intensity, higher = more binding, comparable within an allelic series) | binding signal (PAX4 [6]): 10.5 upbm affinity estimate (log intensity, higher = more binding, comparable within an allelic series) | binding signal (MSX2 [7]): 12.9 upbm affinity estimate (log intensity, higher = more binding, comparable within an allelic series) | binding signal (VAX1 [11]): 12.1 upbm affinity estimate (log intensity, higher = more binding, comparable within an allelic series) | binding signal (PRRX1 [9]): 13.2 upbm affinity estimate (log intensity, higher = more binding, comparable within an allelic series) | binding signal (VAX1 [12]): 12.1 upbm affinity estimate (log intensity, higher = more binding, comparable within an allelic series)

GCCAATTA
binding signal (VENTX [10]): 11.8 upbm affinity estimate (log intensity, higher = more binding, comparable within an allelic series) | binding signal (PRRX1 [1]): 11.2 upbm affinity estimate (log intensity, higher = more binding, comparable within an allelic series) | binding signal (VENTX [13]): 11.5 upbm affinity estimate (log intensity, higher = more binding, comparable within an allelic series) | binding signal (HOXA2): 12.6 upbm affinity estimate (log intensity, higher = more binding, comparable within an allelic series) | binding signal (MSX2 [2]): 13 upbm affinity estimate (log intensity, higher = more binding, comparable within an allelic series) | binding signal (PAX4 [3]): 11.9 upbm affinity estimate (log intensity, higher = more binding, comparable within an allelic series) | binding signal (MSX2 [5]): 14 upbm affinity estimate (log intensity, higher = more binding, comparable within an allelic series) | binding signal (MSX2 [7]): 13.6 upbm affinity estimate (log intensity, higher = more binding, comparable within an allelic series) | binding signal (VAX1 [11]): 12.4 upbm affinity estimate (log intensity, higher = more binding, comparable within an allelic series) | binding signal (PRRX1 [9]): 13.3 upbm affinity estimate (log intensity, higher = more binding, comparable within an allelic series) | binding signal (VAX1 [12]): 12.6 upbm affinity estimate (log intensity, higher = more binding, comparable within an allelic series)

CAATTATA
binding signal (PRRX1 [1]): 11.5 upbm affinity estimate (log intensity, higher = more binding, comparable within an allelic series) | binding signal (HOXB6): 10 upbm affinity estimate (log intensity, higher = more binding, comparable within an allelic series) | binding signal (HOXA4 [14]): 12 upbm affinity estimate (log intensity, higher = more binding, comparable within an allelic series) | binding signal (MSX2 [2]): 13.1 upbm affinity estimate (log intensity, higher = more binding, comparable within an allelic series) | binding signal (MSX2 [5]): 14 upbm affinity estimate (log intensity, higher = more binding, comparable within an allelic series) | binding signal (MSX2 [7]): 13.7 upbm affinity estimate (log intensity, higher = more binding, comparable within an allelic series) | binding signal (PRRX1 [9]): 13.4 upbm affinity estimate (log intensity, higher = more binding, comparable within an allelic series)

Reference: article PMC11006913
